Measurements as given in PubChem BioAssay (Tox21).
Inconclusive results are not listed. The source made the active and inactive calls. Unless noted, calls come from the whole dose curve; as a rule, active = well fitted curve in the direction sought with a large enough effect in the repeat runs; inconclusive = weak or mixed curves; inactive = no such curve, though single readings can be large; an effect the other way counts as inactive or inconclusive.

Assays:
[1] = qHTS assay to identify small molecule antagonists of the estrogen receptor alpha (ER-alpha) signaling pathway using the BG1 cell line in the presence of 0.1 nM 17-beta-estradiol - cell viability counter screen (AID 1259241); note: nearly all actives have a fitted effect of over 40% in size
Method in brief: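 CellTiter-Fluor read (30 min, 37C) on ER-alpha/ERE-luc VM7Luc4E2 cells; 22 hr compound treatment; agonist 0.1 nM E2 final; same-well multiplex.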

[2] = qHTS assay to identify small molecule antagonists of the androgen receptor (AR) signaling pathway using the MDA cell line in the presence of 0.5 nM R1881 - cell viability counter screen (AID 1259242); note: nearly all actives have a fitted effect of over 45% in size
Method in brief: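 MDA-kb2 cells (human breast carcinoma, stably carrying MMTV-luciferase reporter) were exposed to compounds with 0.5 nM R1881 (final) for 16 hr at 37C, 0% CO2; viability then read as live-cell protease fluorescence (CellTiter-Fluor, 30 min) in the same wells.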

[3] = biological target: Androgen receptor (Homo sapiens) (UniProt P10275); assay: qHTS assay to identify small molecule antagonists of the androgen receptor (AR) signaling pathway using the MDA cell line in the presence of 0.5 nM R1881 (AID 1259243); note: nearly all actives have a fitted effect of over 50% in size
Method in brief: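 MDA-kb2 human breast carcinoma cells carrying an MMTV-luciferase reporter (AR- and GR-responsive) were plated, rested 5 hr at 37C, dosed with compounds, then stimulated with 0.5 nM R1881 (final) for 16 hr; luminescence was read after ONE-Glo.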

[4] = qHTS assay to identify small molecule HDAC inhibitors (AID 1259364); note: top concentration of the series differs between compounds; nearly all actives have a fitted effect of over 45% in size
Method in brief: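 Wild-type HCT-116 cells were plated overnight, exposed to compounds for 2 h at 37 °C, then given HDAC-Glo class I/II luminogenic reagent for 30 min at room temperature before luminescence was read.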

[5] = qHTS assay to identify small molecule HDAC inhibitors - cell viability counter screen (AID 1259365); note: series mostly up to about 92 µM; nearly all actives have a fitted effect of over 50% in size
Method in brief: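 To flag cytotoxic hits, 1,500 wild-type HCT-116 cells per well, plated the day before, receive test compounds for 2hr at 37 C before CellTiter-Glo reagent and a luminescence read.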

[6] = qHTS assay to identify small molecule agonists of the sonic hedgehog signaling (Shh) pathway - cell viability counter screen (AID 1259366); note: nearly all actives have a fitted effect of over 50% in size
Method in brief: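 Fluorescence from CellTiter-Fluor reports live cells in this counter screen. NIH/3T3-derived Gli1-Luc reporter cells receive test compounds for 24hr at 37C; reagent goes in at 23hr.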

[7] = qHTS assay to identify small molecule antagonists of the sonic hedgehog signaling (Shh) pathway - cell viability counter screen (AID 1259367); note: nearly all actives have a fitted effect of over 55% in size
Method in brief: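 NIH/3T3-derived Gli1-Luc reporter cells (2,000 per well) rested 4 hr at 37 C, then received DMSO compounds plus conditioned medium. After 23 hr of treatment, CellTiter-Fluor was added for 1 hr at 37C and fluorescence read.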

[8] = qHTS assay to identify small molecule antagonists of the sonic hedgehog signaling (Shh) pathway (AID 1259369; calls by dose curve; note: nearly all actives have a fitted effect of over 45% in size)
Method in brief: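 NIH/3T3-derived 3T3Gli1-Luc cells with stably integrated Gli1-Luc reporter were preincubated 4hr at 37 C, then given compounds in DMSO plus Shh conditioned medium and incubated 24hr. Firefly luciferase luminescence read after 30min reagent at room temperature.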

[9] = biological target: Estrogen receptor beta (Homo sapiens) (UniProt Q92731); assay: qHTS assay to identify small molecule agonists of the estrogen receptor beta (ER-beta) signaling pathway (AID 1259377; active = well fitted activation curve with a large enough effect in the signal ratio in the repeat runs, not every such curve was filed as active; the % refers to the signal ratio)
Method in brief: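 Screening used GripTite ER-beta-UAS-bla cells held in 2% charcoal-stripped FBS medium. After overnight (16 hr) compound incubation at 37C, beta-lactamase activity was detected with a FRET substrate by fluorescence.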

[10] = biological target: Estrogen receptor beta (Homo sapiens) (UniProt Q92731); assay: qHTS assay to identify small molecule antagonists of the estrogen receptor beta (ER-beta) signaling pathway (AID 1259378; active = well fitted inhibition curve with a large enough effect in the signal ratio in the repeat runs, not every such curve was filed as active; the % refers to the signal ratio)
Method in brief: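 ER-beta-UAS-bla HEK293T (GripTite) cells in 2% charcoal-stripped FBS medium were preincubated 6 hr at 37C, dosed with compound, then stimulated with 1 nM E2 (final) for 16 hr; beta-lactamase reporter read by B/G FRET fluorescence after 2 hr substrate loading.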

[11] = qHTS assay to identify small molecule agonists of the androgen receptor (AR) signaling pathway in the presence of an antagonist - cell viability counter screen (AID 1259379); note: series mostly up to about 92 µM; nearly all actives have a fitted effect of over 25% in size
Method in brief: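 MDA-kb2 human breast carcinoma cells (stable MMTV-luciferase, AR/GR responsive) were seeded 3,000 cells/well, pre-incubated 5 hr at 37C without CO2, then given 3.0uM nilutamide and compounds at 15 concentrations for 16 hr. Viability was read by CellTiter-Fluor fluorescence.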

[12] = qHTS assay to identify small molecule agonists of the estrogen receptor beta (ER-beta) signaling pathway - cell viability counter screen (AID 1259380); note: nearly all actives have a fitted effect of over 30% in size
Method in brief: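 ER-beta-UAS-bla HEK293T cells in medium with 2% charcoal-stripped FBS were preincubated 6 hr at 37C, dosed with compound in DMSO for 16 hr, then after the bla read, CellTiter-Glo was added for 30 min at room temperature; luminescence recorded.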

[13] = qHTS assay to identify small molecule antagonists of the estrogen receptor beta (ER-beta) signaling pathway - cell viability counter screen (AID 1259382); note: series mostly up to about 92 µM; nearly all actives have a fitted effect of over 55% in size
Method in brief: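 ER-beta-UAS-bla HEK293T cells (2,000/well, 2% charcoal-stripped FBS) were pre-incubated 6 hr at 37C, then given compound plus 1nM final 17-beta-estradiol for 16 hr. Viability was read in the same wells by CellTiter-Glo luminescence after 30 min at room temperature.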

[14] = qHTS assay to identify small molecule agonists or antagonists of the thyroid stimulating hormone receptor (TSHR) signaling pathway - wild type cell line counter screen (AID 1259384; calls by dose curve)
Method in brief: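 Wild-type HEK293 cells were plated 18 h at 37 C/5% CO2, pin-dosed with compound plus Ro20-1724 medium, held 30 min at room temperature, then given cAMP-d2 and anti-cAMP-cryptate; fluorescence was read after 1 h. Fifteen concentrations, triplicate.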

[15] = biological target: Thyrotropin receptor (Homo sapiens) (UniProt P16473); assay: qHTS assay to identify small molecule antagonists of the thyroid stimulating hormone receptor (TSHR) signaling pathway (AID 1259385; calls by dose curve; note: nearly all actives have a fitted effect of over 20% in size)
Method in brief: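 TSHR-HEK293 cells were plated and held 18 h at 37C/5% CO2, then given compound plus Ro20-1724 and stimulated with TSH at 1.5 ng/mL final. After 30 min at room temperature, cAMP was detected with cAMP-d2/anti-cAMP-cryptate (1 h) by fluorescence.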

[16] = qHTS assay to identify small molecule agonists of the estrogen receptor alpha (ER-alpha) signaling pathway in the presence of an antagonist - cell viability counter screen (AID 1259386); note: series mostly up to about 92 µM; nearly all actives have a fitted effect of over 30% in size
Method in brief: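 VM7Luc4E2 cells (endogenous full-length ER-alpha, 4×ERE-luciferase) were held 5 days in phenol red-free medium with 10% charcoal-stripped FBS, plated, then given 10.0nM ICI-182,780 and compounds at 15 concentrations for 22hr at 37C; viability read by CellTiter-Fluor fluorescence.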

[17] = qHTS assay to identify small molecule phospholipidosis (PLD) inducers (AID 1259344; active = well fitted curve in the direction sought with a large enough effect; an effect the other way counts as inactive or inconclusive)
Method in brief: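 HepG2 cells on collagen I, attached 4 h at 37 C, were co-treated with compound and LipidTOX Red dye for 24 h at 37 C, then fixed with paraformaldehyde plus Hoechst 33342 and imaged by high-content microscopy for phospholipid accumulation.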

[18] = qHTS assay to identify small molecule agonists of the sonic hedgehog signaling (Shh) pathway (AID 1259368; calls by dose curve; note: series mostly up to about 92 µM; nearly all actives have a fitted effect of over 15% in size)
Method in brief: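 NIH/3T3-derived 3T3Gli1-Luc cells carrying a stably integrated Gli1 response element–firefly luciferase reporter were plated, left 4 hr at 37 C, then given compounds in DMSO for 24 hr. Luminescence was read 30 min after adding luciferase reagent.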

[19] = biological target: Estrogen receptor (Homo sapiens) (UniProt P03372); assay: qHTS assay to identify small molecule antagonists of the estrogen receptor alpha (ER-alpha) signaling pathway using the BG1 cell line in the presence of 0.1 nM 17-beta-estradiol (AID 1259244); note: nearly all actives have a fitted effect of over 50% in size
Method in brief: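 VM7Luc4E2 cells (endogenous full-length ER-alpha, stable 4xERE-luciferase) were grown 5 days in phenol red-free medium with charcoal-stripped FBS, then exposed 22 h at 37C to compounds plus 0.1 nM (final) 17beta-estradiol; ONE-Glo luminescence read-out.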

[20] = biological target: Estrogen receptor (Homo sapiens) (UniProt P03372); assay: qHTS assay to identify small molecule agonists of the estrogen receptor alpha (ER-alpha) signaling pathway in the presence of an antagonist (AID 1259383; calls by dose curve; note: top concentration of the series differs between compounds; nearly all actives have a fitted effect of over 15% in size)
Method in brief: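 VM7Luc4E2 cells (endogenous full-length ER-alpha, 4×ERE-luciferase) were precultured 5 days in phenol red-free medium with 10% charcoal-stripped FBS, given 10.0nM ICI-182,780 (final), then treated with compounds at 15 concentrations for 22hr at 37C; luminescence read with ONE-Glo.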
% is set by controls: 0 for no effect and ±100 for the full control effect.

Chain of Estrogen receptor beta (Homo sapiens) (Q92731 whole entry, looked up): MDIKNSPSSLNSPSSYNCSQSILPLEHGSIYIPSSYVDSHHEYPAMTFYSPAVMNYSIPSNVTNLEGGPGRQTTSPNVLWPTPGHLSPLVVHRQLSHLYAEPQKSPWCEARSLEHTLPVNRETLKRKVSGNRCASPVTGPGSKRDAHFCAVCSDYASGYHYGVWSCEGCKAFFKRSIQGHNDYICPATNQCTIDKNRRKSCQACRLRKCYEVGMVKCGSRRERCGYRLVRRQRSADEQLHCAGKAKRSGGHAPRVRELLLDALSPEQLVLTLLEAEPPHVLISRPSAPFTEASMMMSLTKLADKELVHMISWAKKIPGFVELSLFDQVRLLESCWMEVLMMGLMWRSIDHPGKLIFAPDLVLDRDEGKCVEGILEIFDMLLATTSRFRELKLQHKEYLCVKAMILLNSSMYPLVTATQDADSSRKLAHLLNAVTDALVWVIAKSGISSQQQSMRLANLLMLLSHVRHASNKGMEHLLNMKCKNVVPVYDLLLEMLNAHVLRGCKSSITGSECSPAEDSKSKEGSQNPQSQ
Chain of Thyrotropin receptor (Homo sapiens) (P16473 whole entry, looked up): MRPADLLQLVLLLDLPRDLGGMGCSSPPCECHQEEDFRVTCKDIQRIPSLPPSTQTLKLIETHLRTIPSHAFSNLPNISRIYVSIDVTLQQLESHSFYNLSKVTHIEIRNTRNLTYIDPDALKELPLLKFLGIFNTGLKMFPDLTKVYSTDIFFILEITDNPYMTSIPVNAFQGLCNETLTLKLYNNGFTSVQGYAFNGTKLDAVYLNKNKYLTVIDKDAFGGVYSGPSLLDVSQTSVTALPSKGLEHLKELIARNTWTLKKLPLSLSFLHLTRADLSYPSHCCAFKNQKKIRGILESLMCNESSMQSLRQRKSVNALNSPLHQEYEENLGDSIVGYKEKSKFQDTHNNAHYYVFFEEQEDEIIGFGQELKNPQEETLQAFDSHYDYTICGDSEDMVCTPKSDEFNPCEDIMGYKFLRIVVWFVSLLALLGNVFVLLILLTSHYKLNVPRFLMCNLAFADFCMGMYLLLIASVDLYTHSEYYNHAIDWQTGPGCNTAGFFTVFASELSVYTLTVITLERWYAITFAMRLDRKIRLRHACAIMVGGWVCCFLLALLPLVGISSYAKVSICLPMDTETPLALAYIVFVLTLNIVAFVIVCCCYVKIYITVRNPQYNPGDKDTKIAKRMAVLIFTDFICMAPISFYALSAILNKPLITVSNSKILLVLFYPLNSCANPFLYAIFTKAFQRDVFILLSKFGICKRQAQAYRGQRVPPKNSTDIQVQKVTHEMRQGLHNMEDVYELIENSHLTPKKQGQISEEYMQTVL
Chain of Estrogen receptor (Homo sapiens) (P03372 whole entry, looked up): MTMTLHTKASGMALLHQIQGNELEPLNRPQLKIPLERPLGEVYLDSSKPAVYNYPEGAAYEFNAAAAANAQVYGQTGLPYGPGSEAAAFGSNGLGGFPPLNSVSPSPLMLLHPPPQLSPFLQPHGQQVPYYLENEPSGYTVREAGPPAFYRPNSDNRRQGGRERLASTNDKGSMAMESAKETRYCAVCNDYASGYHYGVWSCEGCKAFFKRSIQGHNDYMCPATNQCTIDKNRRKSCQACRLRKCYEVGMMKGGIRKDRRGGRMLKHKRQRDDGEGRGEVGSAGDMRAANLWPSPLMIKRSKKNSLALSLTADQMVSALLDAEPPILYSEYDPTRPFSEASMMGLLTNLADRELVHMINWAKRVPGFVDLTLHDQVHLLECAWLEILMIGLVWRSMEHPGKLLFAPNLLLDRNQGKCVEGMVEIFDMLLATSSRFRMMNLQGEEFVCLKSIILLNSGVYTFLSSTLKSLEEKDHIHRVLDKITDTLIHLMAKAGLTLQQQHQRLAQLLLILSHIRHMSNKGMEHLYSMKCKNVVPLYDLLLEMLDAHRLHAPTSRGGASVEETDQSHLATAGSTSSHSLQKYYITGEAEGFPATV
Chain of Androgen receptor (Homo sapiens) (P10275 whole entry, looked up): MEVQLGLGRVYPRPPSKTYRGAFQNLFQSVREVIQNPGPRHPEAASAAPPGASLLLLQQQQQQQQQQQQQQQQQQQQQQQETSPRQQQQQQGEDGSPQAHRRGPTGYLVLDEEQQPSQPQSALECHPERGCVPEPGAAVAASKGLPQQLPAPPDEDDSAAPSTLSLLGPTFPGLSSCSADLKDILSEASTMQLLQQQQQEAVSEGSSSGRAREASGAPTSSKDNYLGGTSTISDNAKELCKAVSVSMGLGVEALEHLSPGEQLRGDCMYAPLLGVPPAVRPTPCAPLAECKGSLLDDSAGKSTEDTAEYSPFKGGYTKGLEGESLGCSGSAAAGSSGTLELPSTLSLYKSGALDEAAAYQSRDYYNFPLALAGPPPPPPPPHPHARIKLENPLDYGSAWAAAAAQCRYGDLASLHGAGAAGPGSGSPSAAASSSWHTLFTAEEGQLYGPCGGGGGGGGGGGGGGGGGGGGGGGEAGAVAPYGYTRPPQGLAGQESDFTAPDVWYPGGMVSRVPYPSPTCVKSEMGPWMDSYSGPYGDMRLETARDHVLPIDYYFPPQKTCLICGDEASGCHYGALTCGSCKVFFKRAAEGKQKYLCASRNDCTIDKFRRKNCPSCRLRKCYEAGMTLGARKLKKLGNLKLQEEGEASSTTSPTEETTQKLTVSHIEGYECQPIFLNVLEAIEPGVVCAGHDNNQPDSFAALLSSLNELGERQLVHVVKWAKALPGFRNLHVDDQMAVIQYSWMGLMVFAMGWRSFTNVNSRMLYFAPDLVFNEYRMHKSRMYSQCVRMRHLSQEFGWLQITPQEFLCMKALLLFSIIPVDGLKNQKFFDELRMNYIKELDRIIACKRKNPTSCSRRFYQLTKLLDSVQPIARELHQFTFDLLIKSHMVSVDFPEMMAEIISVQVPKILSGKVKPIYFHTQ

CC(=O)CC(C)C
inactive: outcome [1] | Potency [2] | Potency [3] | Potency [4] | outcome [5] | Potency [6] | Potency [7] | Potency [8] | outcome [9] | outcome [10] | Potency [11] | Potency [12] | Potency [13] | outcome [14] | Potency [15] | Potency [16]

COC(=O)[C@@H](N)Cc1ccc(O)c(O)c1
inactive: outcome [1] | Potency [2] | Potency [3] | Potency [17] | Potency [4] | outcome [5] | Potency [6] | Potency [7] | outcome [18] | Potency [8] | outcome [9] | outcome [10] | Potency [11] | Potency [12] | Potency [13] | outcome [14] | Potency [15] | Potency [16]

NCCCNCCSP(=O)(O)O
inactive: activity change, negative = cytotoxicity [1] -0.971% [at 8.39 µM] | viability change, negative = cytotoxic [2] 0.214% [at 8.39 µM] | activity change, negative = inhibition [19] 3.05% [at 8.39 µM] | Potency [17] | activity change, negative = inhibition [4] -1.97% [at 8.39 µM] | activity change, negative = cytotoxicity [5] 0.673% [at 8.39 µM] | viability change, negative = cytotoxic [6] -2.35% [at 8.39 µM] | viability change, negative = cytotoxic [7] 5.98% [at 8.39 µM] | activity change [18] -0.244% [at 8.39 µM] | activity change, negative = inhibition [8] 21.5% [at 8.39 µM] | activation [9] -1.24% [at 8.39 µM] | activity, negative = inhibition [10] 13.1% [at 8.39 µM] | activity change, negative = cytotoxicity [11] 9.45% [at 8.39 µM] | activity change, negative = cytotoxicity [12] 0.895% [at 8.39 µM] | activity change, negative = cytotoxicity [13] 1.8% [at 8.39 µM] | cAMP activity change [14] -0.261% [at 8.39 µM] | activity change, negative = inhibition [15] -3.62% [at 8.39 µM] | activity change, negative = cytotoxicity [16] -0.352% [at 8.39 µM]

Cn1cc(S(C)=O)c(=O)c2ccc(F)cc21 (configuration not stated)
inactive: outcome [1] | Potency [2] | outcome [19] | Potency [17] | Potency [4] | outcome [5] | Potency [6] | Potency [7] | outcome [18] | Potency [8] | Potency [11] | Potency [12] | Potency [13] | outcome [14] | Potency [15] | Potency [16]

O=c1cc(CO)occ1O
inactive: outcome [1] | Potency [2] | outcome [19] | Potency [17] | Potency [4] | outcome [5] | Potency [6] | Potency [7] | outcome [18] | Potency [8] | outcome [9] | Potency [11] | Potency [12] | Potency [13] | Potency [20] | outcome [14] | Potency [15] | Potency [16]

CC1(C)C(O)C(C)(C)C1O (configuration not stated)
inactive: outcome [1] | Potency [2] | Potency [3] | outcome [19] | Potency [4] | outcome [5] | Potency [6] | Potency [7] | outcome [18] | Potency [8] | Potency [11] | Potency [12] | Potency [13] | Potency [20] | outcome [14] | Potency [15] | Potency [16]

OC1CCCCC1c1ccccc1 (configuration not stated)
inactive: outcome [1] | Potency [2] | Potency [3] | outcome [19] | Potency [4] | outcome [5] | Potency [6] | Potency [7] | outcome [18] | Potency [8] | outcome [9] | outcome [10] | Potency [11] | Potency [12] | Potency [13] | Potency [20] | outcome [14] | Potency [15] | Potency [16]

COc1ccc2c(c1)c(CC(=O)OCC(=O)O)c(C)n2C(=O)c1ccc(Cl)cc1
inactive: outcome [1] | Potency [2] | Potency [3] | Potency [4] | outcome [5] | Potency [6] | Potency [7] | outcome [18] | Potency [8] | Potency [11] | Potency [12] | Potency [13] | outcome [14] | Potency [15] | Potency [16]
